Screens from PubChem BioAssay.
DT40 TDP1 CPT: growth inhibition of DT40 Tdp1-/-;hTDP1 cells with camptothecin (screen for TDP1 inhibitors); chicken DT40 Tdp1-/-;hTDP1 cells + 20 nM CPT, ATP luminescence, 48 h; Potency, µM (highest dose often 46.2 µM), without a hit: top-dose activity change, negative = growth inhibition, usual class: inhibitors; 420,000 tested, 12% active; AID 686979; further: potency means the concentration at half of the fitted maximal effect; nearly all actives have a fitted effect of over 55% in size
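Chicken DT40 Tdp1-/- cells stably complemented with human TDP1 were seeded at 400 cells/well in medium containing 20 nM camptothecin, exposed to pin-transferred compounds, and grown at 37 °C for at least 48 hr. Viability was read as ATP luminescence.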
RORgamma inh: ROR gamma (mouse) transcription inhibition; Drosophila S2 Gal4-RORgamma UAS-luciferase reporter, 20 h; Potency, µM (highest dose often 53.6 µM), for inactives: at the highest dose activity change, negative = inhibition, most hits filed as inhibitors; 310,000 tested, 5.4% active; AID 2551; further: potency means the concentration at half of the fitted maximal effect; nearly all actives have a fitted effect of over 60% in size
Target sequence (P51450 whole entry, looked up, the tested form may be a part): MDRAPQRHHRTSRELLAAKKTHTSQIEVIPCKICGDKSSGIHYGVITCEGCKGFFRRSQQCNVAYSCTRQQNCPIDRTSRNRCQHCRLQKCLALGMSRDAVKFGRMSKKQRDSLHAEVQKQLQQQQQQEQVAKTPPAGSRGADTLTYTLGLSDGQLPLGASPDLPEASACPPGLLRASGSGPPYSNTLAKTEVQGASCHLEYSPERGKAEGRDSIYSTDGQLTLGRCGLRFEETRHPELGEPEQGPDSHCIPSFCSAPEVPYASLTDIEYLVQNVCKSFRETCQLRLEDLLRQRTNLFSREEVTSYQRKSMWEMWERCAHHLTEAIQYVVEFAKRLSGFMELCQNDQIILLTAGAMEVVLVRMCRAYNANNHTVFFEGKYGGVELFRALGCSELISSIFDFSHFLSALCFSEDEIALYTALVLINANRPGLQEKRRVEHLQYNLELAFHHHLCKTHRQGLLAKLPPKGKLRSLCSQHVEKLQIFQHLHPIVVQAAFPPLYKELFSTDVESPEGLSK
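Luminescence from a UAS-regulated Photinus luciferase reporter in stably transfected Drosophila Schneider cells is measured; decreased signal marks ROR gamma inhibition. Fusion expression is induced by 700 uM copper sulfate for 20 hr.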
IL-1B inflam inh: inhibitors of inflammasome signaling (IL-1 beta secretion) | 360,000 tested, 4.7% active | AID 743279 | THP-1 LPS/ATP IL-1B secretion, AlphaLISA, 16 h; stronger effect = lower value | activity change, % at 57.5 µM; in the data active means activity change below about -50%; inconclusive means mostly about -30% to -49%
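Secreted IL-1B measured by AlphaLISA bead assay after 16 h compound exposure of THP-1 cells; compounds (final up to 57.5 uM) added 1 h before LPS (250 ng/mL) and ATP (1.25 mM) stimulation; lower signal means less secretion.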
DT40 TDP1 no CPT: qHTS for Inhibitors of human tyrosyl-DNA phosphodiesterase 1 (TDP1): qHTS in cells in absence of CPT | AID 686978, 2013 | DT40 Tdp1-/- hTDP1 cells, no CPT, ATP luminescence, 48 h | 420,000 tested, 15% active | Potency, µM (series often up to 46.2 µM), for inactives: top-dose activity change, negative = growth inhibition, usual class: inhibitors; further: potency means the concentration at half of the fitted maximal effect; nearly all actives have a fitted effect of over 55% in size
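DT40 Tdp1-/-;hTDP1 cells, no CPT (DMSO vehicle only), 400 cells/well; compounds pin-transferred; ≥48 hr, 37 °C; CellTiter-Glo 30 min RT dark, luminescence read.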
LDHA inh: inhibitors of human lactate dehydrogenase A. 480,000 tested, 0.15% active. activity change, % (values are at about 110 or 230 µM). AID 1347041. purified LDHA, NADH/diaphorase-resazurin fluorescence; stronger effect = lower value; in the data active means activity change below about -30%; inconclusive means mostly about -25% to -30%;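 further: plate controls were DMSO wells for no effect and wells without enzyme for full effect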
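Enzyme activity of human lactate dehydrogenase 5 (2 nM; 0.06 mM NADH, 0.2 mM pyruvate, 5 min, RT) is measured via a resazurin/diaphorase fluorescence readout of residual NADH.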
VP16 counter: inhibits Gal4-VP16 luciferase reporter, ROR gamma counter-screen. Drosophila S2 Gal4-VP16 UAS-luciferase, luminescence, 20 h. Potency, µM (doses to about 53.6 µM), inactives show at the top dose activity, negative = inhibition, hits mostly inhibitors. 310,000 tested, 3.5% active;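 further: Gal4-VP16 expression switched on by copper sulfate through the metallothionein promoter; potency means the concentration at half of the fitted maximal effect; nearly all actives have a fitted effect of over 50% in size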
* marks the source's active call; other numbers are inactive results; ? = inconclusive; . = not tested or not shown; [ ] = dose if it differs, or a comment. Rows were chosen to be rich in hits. Some 18% of all compounds tested hit in one or more screens of this group. Unless noted, the call rests on the fitted dose curve; in most records, active means well fitted curve in the direction sought with a large enough effect; inconclusive means small, poorly fitted or top-dose-only effect, or another doubt; inactive means no such curve, though single readings can be large; an effect the other way counts as inactive or inconclusive. Unless noted, on the % scale 0 is the no-effect control and ±100 the full control effect.

SMILES	DT40 TDP1 CPT	RORgamma inh	IL-1B inflam inh	DT40 TDP1 no CPT	LDHA inh	VP16 counter
CCn1cc(/C=C/C(=O)c2ccc(O)cc2)c(C)n1	0.7%	2.24µM*	-81.4*	0.0%	-12.8	3.98µM*
CCCCC(=O)OC1=C(C(=O)c2ccccc2)N(CCC)S(=O)(=O)c2ccccc21	3.26µM*	.	.	2.91µM*	0.2	.
CCC(C)NC(=O)c1ccccc1-c1ncc(-c2ccc(F)cc2)o1 (stereo unspecified)	.	.	.	.	0.8	.
CCc1ccc2c(c1)C(O)(CC(=O)c1ccc(F)cc1)C(=O)N2 (stereo unspecified)	.	.	.	.	7.1	.
CN1CCN(c2cc(-c3ccc4ccccc4c3)nc3ccnn23)CC1	23.1µM*	.	-17.5	?	-0.1	.
CC(C)CC(=O)NC(=S)Nc1nc(-c2cccc3ccccc23)cs1	-16.6%	3.16µM*	22.9	20.6µM*	-3.1	12.6µM*
COc1ccc(S(=O)(=O)Nc2ccc(-c3ccc4nnc(C)n4n3)cc2)c(OC)c1	?	.	-23.0	?	-1.2	.
CCOc1cccc(OCCOCCNC(C)(C)C)c1	-3.4%	5.3%	0.0	-0.2%	-32.4*	0.3%
O=C(CN1c2ccccc2Sc2ccccc21)NNC(=O)Nc1cccc(Cl)c1	23.1µM*	9.7%	-88.3*	10.3µM*	-2.3	1.3%
COc1cccc(OC)c1C(=O)Nc1ccc(N2CCN(C(=O)c3cccs3)CC2)cc1	-22.5%	.	0.0	?	-3.6	.
CC(Sc1nnc2c(n1)[nH]c1ccccc12)C(=O)N(C)C1CCCCC1 (stereo unspecified)	25.9µM*	?	-55.9*	20.6µM*	-0.2	?
COC(=O)C1CCCN1S(=O)(=O)c1ccc([N+](=O)[O-])cc1 (stereo unspecified)	-24.6%	-11.1%[1.91 µM]	35.9	13.7%	-2.0	-8.1%
Cc1nn(CN2CCN(S(=O)(=O)c3cccc(Cl)c3Cl)CC2)c(=O)c2ccccc12	.	.	.	.	-4.5	.
O=C(COc1ccccc1)N1CCN(c2nnc(-c3ccccc3)c3ccccc23)CC1	13µM*	17.8%	-18.4	16.4µM*	-5.4	-2.8%
O/N=C\c1ccc(OCc2ccccc2Cl)cc1	.	.	.	.	-22.3	.
COC(=O)c1ccc2nc(-c3ccc(OC)c(OC)c3)c(Cc3cccc(F)c3)n2c1	11.6µM*	.	18.3	13µM*	-1.2	.
CCN1CCN(c2ccc(S(=O)(=O)N3CCCCC3)cc2NC(=O)/C=C/c2ccc(Cl)cc2)CC1	?	.	-93.4*	?	-1.2	.
CCNC(=O)c1cc2cc(N(C)S(C)(=O)=O)ccc2s1	.	.	.	.	4.6	.
O=C(NCc1ccccc1)c1ccc(C2Nc3ccccc3S(=O)(=O)N2)cc1 (stereo unspecified)	.	.	.	.	0.8	.
Cc1ccc(C)c(NC(=O)COc2coc(CN3CCc4ccccc43)cc2=O)c1	-84.0%	.	-18.3	11.6µM*	-5.5	.
CCN(CC)CCn1nc2c3c(cccc3c1=O)-c1ccccc1-2	0.517µM*	-9.9%	-98.9*	0.0164µM*	-2.5	-6.1%
COc1ccc2cc(C(=O)NCc3ccncc3)c(C)nc2c1	.	.	.	.	5.4	.
Cn1c(=O)n(C)c2cc([N+](=O)[O-])c(N3CCN(S(=O)(=O)c4ccc(C(C)(C)C)cc4)CC3)cc21	20.6µM*	?	-29.7	?	-2.2	-16.3%
COc1ccc(S(=O)(=O)NCc2ccccn2)cc1Cl	-9.3%	-39.1%	-12.2	-9.1%	-2.8	-1.0%
FC(F)(F)c1ccccc1N/N=C/c1ccccc1Br	.	.	.	.	18.4	.
SMILES	DT40 TDP1 CPT	RORgamma inh	IL-1B inflam inh	DT40 TDP1 no CPT	LDHA inh	VP16 counter
CN1c2ccccc2C2(C)CCCC3=Cc4cccc([N+](=O)[O-])c4OC312 (stereo unspecified)	?	10.9%	-1.9	16.4µM*	1.1	?
C/C(=N\NC(=O)CSCc1ccccc1Cl)c1cc(O)ccc1O	6.51µM*	5.01µM*	39.5	5.17µM*	2.9	11.2µM*
O=C(Nc1ccc(Nc2ccccc2)cc1)C1CC1	7.31µM*	?	-29.1	6.51µM*	4.3	9.4%
COc1ccc(-c2cc(C(=O)N3CCN(c4ccccc4F)CC3)c3ccccc3n2)c(OC)c1	?	.	-2.3	18.4µM*	-0.9	.
CN1C(=O)Cc2cc(C(=O)CSc3nnc(C4CC4)n3C3CC3)ccc21	.	.	.	.	-5.6	.
C/C(=N/O)C1(C)N(O)C(C)(C)C(c2ccc(Cl)cc2)=[N+]1[O-] (stereo unspecified)	.	.	.	.	-18.9	.
CCOC(=O)C1(C)CCCN1C(=O)c1cccc2ccccc12 (stereo unspecified)	11.6µM*	.	53.3	18.4µM*	-7.5	.
CC(=O)Nc1cccc(Oc2nc(-c3ccccn3)nc3ccccc23)c1	?	5.62µM*	.	?	-9.3	?
CCC(c1nnnn1-c1ccc2c(c1)OCCO2)N1CCN(c2cc(C)ccc2C)CC1 (stereo unspecified)	?	.	7.3	?	0.1	.
CC(C)(C)c1ccc(-c2nnc(SCC(=O)NCc3ccco3)n2Cc2ccco2)cc1	.	.	.	.	9.9	.
CCC1COC(c2cccn2Cc2ccccc2Cl)=N1 (stereo unspecified)	-5.5%	8.91µM*	13.6	-2.7%	-1.1	4.3%
Cc1cc2oc(=O)cc(CN3CCN(CCO)CC3)c2cc1Cl	.	.	.	.	-4.6	.
Cc1ccc(NCc2ccccc2CO)c(C)c1	.	.	.	.	8.0	.
O=C(NCc1ccccc1Cl)C1CCN(S(=O)(=O)N2CCCCCC2)CC1	?	?	-2.7	17.8µM*	-5.8	-4.7%
CC1=CC2=NC(=O)/C(=C\c3cccn3CCOc3cccc(C)c3)C(=N)N2O1	7.5%	15.8µM*	-55.6*	?	-6.9	?
Cn1c(=O)cc(Nc2ccc(Cl)cc2)[nH]c1=O	?	2.7%	40.9	20.6µM*	-1.9	1.7%
Cc1ccc(-c2nc3ccc(Cl)cn3c2Cc2ccsc2)cc1	?	.	5.1	?	2.0	.
CC(=O)N1CCN(c2ccc(NC(=O)c3cccc(Cl)c3Cl)cc2)CC1	-20.5%	?	-1.8	-21.4%	-0.5	3.8%
CCCn1c(NC(=O)c2oc3ccccc3c2COCC)nc2ccccc21	.	.	.	.	17.6	.
CCC1(CC)NC(=O)N(Cc2coc(-c3cccc(F)c3)n2)C1=O	.	.	.	.	0.4	.
